The values below come from PubChem BioAssay.

A short description of assay [1]: HepG2 liver cancer cell viability effects, profiling panel, resazurin fluorescence, 24 h, PK04 Diversity Set (AID 1172). To be noted: higher = more signal.
Assay [2] can be described thus: basal S. cerevisiae growth modulation, no modifier, primary screen, OD600, strain BY4716, 24 h, basal condition (AID 1173). Conditions: OD600, 24 h, higher = more signal, called active from +8 up or from −8 down.
Assay [3] in a line: MM1S myeloma cell viability, profiling panel, resazurin fluorescence, basal, 24 h, PK04 Diversity Set (AID 1174). To be noted: higher = more signal, called active from +8 up or from −8 down. (In general: Resazurin is reduced to fluorescent resorufin, in cell work by metabolically active cells.)
Assay [4] has as its target Dihydroorotate dehydrogenase (quinone), mitochondrial (Plasmodium falciparum (isolate 3D7)) (UniProt Q08210). Briefly: PfDHODH enzyme inhibitors, primary screen, biochemical, C-terminal His tag, absorbance 600 nm (AID 1175).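 Further: recombinant parasite enzyme with a five histidine tag at its C terminus.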 Conditions: DCIP absorbance 600 nm, higher = more signal, called active from +8 up or from −8 down.
Assay [5] in a line: P. aeruginosa biofilm formation inhibitors, primary screen, strain PAO1, LB-PBS medium, absorbance 600 nm (AID 1176). Conditions: P. aeruginosa PAO1 growth/biofilm, A600, 12 h; higher = more signal.
Assay [6] can be described thus: S. cerevisiae RM11-1a growth modifiers, primary screen, strain RM11-1a, OD600, basal, 24 h (AID 1177).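 Further: cultures grown under basal conditions with no added stressor.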 Conditions: OD600, 24 h, higher = more signal, called active from +8 up or from −8 down.
The nature of assay [7]: E. coli acrAB mutant growth effects, primary screen, E. coli filamentation inducers, strain DRC39, OD650, 24 h (AID 1178).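 Further: growth measured as culture turbidity by optical density at 650 nm.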 Conditions: higher = more signal, called active from +8 up or from −8 down.
The nature of assay [8]: E. coli acrAB mutant growth effects, primary screen, E. coli filamentation inducers, strain DRC39, OD650, 48 h (AID 1179).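 Further: screen aims at cell division blockers that make cells filament.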 Conditions: E. coli DRC39 delta-acrAB growth, higher = more signal, called active from +8 up or from −8 down.
Assay [9] is described as follows: RPMI8226 myeloma cell viability, profiling panel, resazurin fluorescence, basal, 24 h, PK04 Diversity Set (AID 1180).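 Further: RPMI8826 multiple myeloma cell line at 5000 cells per well.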 To be noted: higher = more signal.
Assay [10] addresses E3 ubiquitin-protein ligase XIAP (Homo sapiens) (UniProt P98170). Kind of assay: XIAP binders, primary screen, biophysical, small-molecule microarray, fluorescence 635 nm (AID 1181).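 Further: score merges 667 nm emission and signal to noise over triplicate slides.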 Conditions: small-molecule microarray binding, higher = more signal.
Assay [11] deals with XIP peptide (Xip251-270) binding. Kind of assay: small-molecule binders of XIP peptide, primary screen, biochemical, small-molecule microarray, fluorescence 635/667 nm, 0.1 µg/mL protein (AID 1182). Conditions: fluorescent protein binding, 635 nm, higher = more signal, called active from +8 up or from −8 down.
A further assay concerns XIP peptide (Xip251-270). Briefly: small-molecule binders of XIP peptide, primary screen, biochemical, small-molecule microarray, fluorescence 635/667 nm, 0.5 µg/mL protein (AID 1183). To be noted: small-molecule microarray binding, fluorescence 635 nm; higher = more signal.
Assay [12] in a line: Plasmodium falciparum growth inhibition, primary screen, strain 3D7, DAPI fluorescence, 100 nL (AID 1184).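 Further: parasites grown inside human red blood cells in medium with human serum.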 To be noted: P. falciparum 3D7 growth, 3 d, higher = more signal.
The target in assay [13] is Homeobox protein Hox-A13 (Mus musculus) (UniProt Q62424). Kind of assay: inhibitors of HoxA13-DNA binding, primary screen, biochemical, fluorescence polarization, labeled oligonucleotide (AID 1185). To be noted: 15 min, higher = more signal, called active from +8 up or from −8 down. (In fluorescence polarisation assays a small probe gives low polarisation when free and higher when bound to something large.)
Chain of Homeobox protein Hox-A13 (Mus musculus) (Q62424 whole entry, looked up): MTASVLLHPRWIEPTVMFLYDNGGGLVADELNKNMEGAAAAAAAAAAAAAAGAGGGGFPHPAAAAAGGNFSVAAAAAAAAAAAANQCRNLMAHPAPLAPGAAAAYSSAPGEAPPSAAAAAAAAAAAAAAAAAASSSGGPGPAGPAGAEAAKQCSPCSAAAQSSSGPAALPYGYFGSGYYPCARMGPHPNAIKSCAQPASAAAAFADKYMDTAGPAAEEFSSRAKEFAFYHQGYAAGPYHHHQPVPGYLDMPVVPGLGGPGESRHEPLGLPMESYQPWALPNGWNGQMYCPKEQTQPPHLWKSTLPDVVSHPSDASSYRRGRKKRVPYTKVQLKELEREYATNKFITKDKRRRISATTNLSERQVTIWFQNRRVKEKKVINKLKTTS

Assay [14] can be described thus: inhibitors of hydroxyurea-induced Chk1 phosphorylation, primary screen, imaging, HeLa, phospho-Chk1 antibody, percent positive cells (AID 1186). To be noted: hydroxyurea-induced phospho-Chk1 immunofluorescence imaging, higher = more signal.
The nature of assay [15]: inhibitors of hydroxyurea-induced Chk1 phosphorylation, primary screen, imaging, HeLa, phospho-Chk1 nuclear intensity (AID 1187). Conditions: hydroxyurea-induced phospho-Chk1 immunofluorescence imaging, higher = more signal.

Activity calls are given as the source filed them. Unless noted, how the calls were made is not given here.

Chain of E3 ubiquitin-protein ligase XIAP (Homo sapiens) (P98170 whole entry, looked up): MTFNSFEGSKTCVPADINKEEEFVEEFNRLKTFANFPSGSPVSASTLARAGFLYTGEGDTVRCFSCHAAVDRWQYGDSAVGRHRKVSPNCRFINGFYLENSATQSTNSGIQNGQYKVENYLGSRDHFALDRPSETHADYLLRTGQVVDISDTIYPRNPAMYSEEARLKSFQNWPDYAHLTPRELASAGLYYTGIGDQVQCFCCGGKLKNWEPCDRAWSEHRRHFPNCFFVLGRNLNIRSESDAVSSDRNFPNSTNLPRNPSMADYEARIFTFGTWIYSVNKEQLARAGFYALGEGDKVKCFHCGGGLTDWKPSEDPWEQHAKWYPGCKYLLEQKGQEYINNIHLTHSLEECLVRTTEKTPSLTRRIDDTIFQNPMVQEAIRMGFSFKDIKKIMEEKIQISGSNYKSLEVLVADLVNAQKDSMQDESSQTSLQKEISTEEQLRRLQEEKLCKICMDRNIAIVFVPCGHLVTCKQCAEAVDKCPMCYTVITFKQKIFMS
Chain of Dihydroorotate dehydrogenase (quinone), mitochondrial (Plasmodium falciparum (isolate 3D7)) (Q08210 whole entry, looked up): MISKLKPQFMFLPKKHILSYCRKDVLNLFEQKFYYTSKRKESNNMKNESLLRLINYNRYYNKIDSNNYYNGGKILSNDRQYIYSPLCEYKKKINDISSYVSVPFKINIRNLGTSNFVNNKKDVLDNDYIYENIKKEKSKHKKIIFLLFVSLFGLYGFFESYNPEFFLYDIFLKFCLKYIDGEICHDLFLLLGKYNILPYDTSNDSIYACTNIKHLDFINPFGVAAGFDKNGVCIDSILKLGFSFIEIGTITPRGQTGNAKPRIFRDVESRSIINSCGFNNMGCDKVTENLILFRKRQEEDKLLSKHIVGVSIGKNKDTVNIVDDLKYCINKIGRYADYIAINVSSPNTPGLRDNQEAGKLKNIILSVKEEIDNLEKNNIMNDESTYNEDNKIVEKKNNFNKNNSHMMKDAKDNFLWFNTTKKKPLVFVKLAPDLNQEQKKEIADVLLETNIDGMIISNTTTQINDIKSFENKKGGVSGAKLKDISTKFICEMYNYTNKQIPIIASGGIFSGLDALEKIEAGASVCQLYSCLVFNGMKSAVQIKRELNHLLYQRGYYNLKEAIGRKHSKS

Consider `O=C(NCC(O)CO)[C@]1(CCS(=O)(=O)c2ccccc2)N=C(c2ccc(OCCCO)cc2)O[C@@H]1c1ccccc1` (some centres undefined), for which the z-score in assay [1] was -0.015; in [2], 0.53 (inactive); in assay [3], -0.57 (inactive); in assay [5], 0.193 (inactive); in assay [6], -0.702 (inactive); in assay [7], -0.0686 (inactive). In addition, the z-score is -0.276 (inactive) in assay [8]; 0.0882 in assay [9]; -0.434 in assay [12]; -7.16 (inactive) in assay [13]; 0.429 (inactive) in assay [14]; -0.0974 (inactive) in assay [15]. For the same molecule, the composite z-score in assay [4] is -0.162 (inactive); in assay [10] it was -0.0203; in assay [11], 1.51 (inactive); with XIP peptide (Xip251-270), -0.0557.

Consider `COc1c(C)cc(-c2cc3c(c(-c4ccccc4)n2)[Si](C(C)C)(C(C)C)O[C@H]3c2ccccc2)cc1C`, for which the z-score in assay [1] is -0.315; in assay [2], -0.0888 (inactive); in [3], -0.477 (inactive); in assay [5], 0.161 (inactive); in assay [6], -1.33 (inactive); in assay [7], -0.102 (inactive). Besides, the z-score in assay [8] was -0.446 (inactive); in assay [9], -0.327; in assay [12] it was -2.88; in assay [13], -0.742 (inactive); in [14], -0.59 (inactive); in [15], -0.492 (inactive). Moreover, the composite z-score in [4] was -1.21 (inactive); in [10], -0.0186; in assay [11] it was 0.648 (inactive); in the assay with XIP peptide (Xip251-270), -0.029.

In the case of `COc1ccc([Si](C)(C)[C@H]2[C@H](CC(=O)N3CCC[C@H]3CO)O[C@@]3(C(=O)N(c4ccccc4)c4ccccc43)[C@@H]2C)cc1`, the z-score in assay [1] was 1.75; in assay [2] it was -2.26 (inactive); in assay [3], 1.55 (inactive); in assay [5] it was 0.826 (inactive); in [6], -1.81 (inactive); in assay [7] it was 1.21 (inactive). The z-score is 1.49 (inactive) in assay [8]; 0.843 in [9]; -0.887 in assay [12]; -3.87 (inactive) in [13]; -1.18 (inactive) in assay [14]; -0.219 (inactive) in assay [15]. Also, the composite z-score in [4] is 0.0873 (inactive); in assay [10] it was -0.167; in assay [11], 0.511 (inactive); in the assay with XIP peptide (Xip251-270), 0.531.

As to `C=CC[C@@]1(C(=O)OC)N=C(c2ccc(OCCCO)cc2)O[C@@H]1c1ccccc1CN=[N+]=[N-]`, the z-score in assay [1] is 1.09; in assay [2], -12.3 (active); in assay [3], -1.72 (inactive); in assay [5] it was -0.347 (inactive); in [6], -0.712 (inactive); in [7], 0.419 (inactive). The z-score in [8] is 0.967 (inactive); in [9], -0.494; in assay [12], -2.39; in [13] it was -3.73 (inactive); in assay [14] it was -1.07 (inactive); in [15], -1.45 (inactive). In addition, the composite z-score in [4] was -0.509 (inactive); in [10], -0.0868; in assay [11], 2.46 (inactive); in the assay with XIP peptide (Xip251-270), 0.611.

For the molecule `C=C[C@H](OC)[C@@H](OC(=O)Nc1ccc(SC)cc1)c1ccc(OCCO)cc1`, the z-score in [1] is -0.237; in assay [2], -1.95 (inactive); in [3] it was -0.895 (inactive); in assay [5], 0.662 (inactive); in assay [6], 0.39 (inactive); in [7] it was 0.0364 (inactive). Besides, the z-score in assay [8] was 0.0255 (inactive); in assay [9], -0.204; in assay [12], 0.194; in assay [13] it was -5.62 (inactive); in assay [14], 0.259 (inactive); in assay [15], 0.654 (inactive). The composite z-score was -1.02 (inactive) in assay [4], -0.0559 in [10], 0.591 (inactive) in assay [11] and -0.0661 with XIP peptide (Xip251-270).

For `O=C(CS)NCCCCCCNC(=O)[C@H]1C[C@H]2C(=O)N3CCC[C@H]3C(=O)N2[C@H]1c1ccc(O)cc1`, the z-score in assay [1] was 0.301; in assay [2] it was 0.152 (inactive); in [3], -0.868 (inactive); in assay [5] it was 0.0499 (inactive); in assay [6], -0.458 (inactive); in [7], -0.144 (inactive). For the same molecule, the z-score in assay [8] is -0.516 (inactive); in assay [9] it was -0.563; in [12], -0.38; in assay [13], -2.8 (inactive); in assay [14], -0.508 (inactive); in assay [15], -0.19 (inactive). The composite z-score in [4] was -0.504 (inactive); in [10] it was 0.115; in assay [11], 0.573 (inactive); in the assay with XIP peptide (Xip251-270), 0.646.

In the case of `O=c1cccc(-c2cccc3ccccc23)o1`, the z-score in assay [1] is -0.0368; in [2], -14.1 (active); in assay [3], -0.0171 (inactive); in assay [5], 0.794 (inactive); in assay [6], -1.95 (inactive); in assay [7] it was -0.0645 (inactive). Besides, the z-score is -0.0042 (inactive) in assay [8]; 0.024 in assay [9]; -0.796 in assay [12]; -1.69 (inactive) in assay [13]; -0.715 (inactive) in assay [14]; -1.06 (inactive) in assay [15]. For the same molecule, the composite z-score in assay [4] was -2.39 (inactive); in assay [10], 0.126; in assay [11], -0.738 (inactive); in the assay on XIP peptide (Xip251-270), 0.454.

As to `CC(C)C(CO)N1C(=O)[C@@H]2[C@H]3C(=O)OCC=C[C@H]3OC23C=CCN(c2ccc4ccccc4c2)C(=O)[C@@H]13` (some centres undefined), the z-score in assay [1] is -0.128; in assay [2] it was 0.485 (inactive); in [3], 0.112 (inactive); in assay [5] it was -0.497 (inactive); in [6], 1.24 (inactive); in assay [7], 0.483 (inactive). Further, the z-score was 0.347 (inactive) in assay [8]; 0.133 in assay [9]; -0.279 in [12]; -3.29 (inactive) in assay [13]; 0.207 (inactive) in assay [14]; 0.426 (inactive) in assay [15]. Further, the composite z-score in assay [4] was 0.958 (inactive); in assay [10], -0.0476; in assay [11], 0.0164 (inactive); in the assay on XIP peptide (Xip251-270), -0.525.

Take `O=C1[C@H]2C=C(Br)[C@H](C[C@@H]2OCCOCCO)[C@@]12CO2`: the z-score in assay [1] was -0.0029; in assay [2], 1.2 (inactive); in assay [3], -0.478 (inactive); in [5], 0.379 (inactive); in assay [6] it was 1.4 (inactive); in assay [7], -0.308 (inactive). Moreover, the z-score was -1.05 (inactive) in assay [8]; -0.608 in assay [9]; -0.334 in assay [12]; -0.559 (inactive) in assay [13]; -0.051 (inactive) in assay [14]; -0.0596 (inactive) in [15]. Moreover, the composite z-score in assay [4] is 0.857 (inactive); in [10], -0.201; in assay [11], -0.0844 (inactive); with XIP peptide (Xip251-270), 0.798.
